# CHOP inhibitor = inhibitors of CHOP promoter induction, primary screen, cell-based, unfolded protein response, luciferase reporter | CHO-K1 CHOP-promoter luciferase, tunicamycin-induced, 15-18 h | inhibition, % at 10 µM | hit rate 3.8% among 220,000 | AID 2732, 2010;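 active = compounds that reduced the stress-induced luciferase reporter signal by more than about 70% of percent inhibition, limit read from the data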;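 note: 0% = tunicamycin plus vehicle and 100% = wells without tunicamycin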
# CF NFkB block = inhibitors of PAF-induced NF-kB signaling, primary screen, cell-based, GFP fluorescence, uHTS; KKLEB NF-kB-GFP reporter, GFP fluorescence overnight; inhibition, % at 5 µM; hit rate 0.86% among 360,000; AID 588850, 2011;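 active = at least 50% inhibition at 5 µM, scaled per plate between neutral and stimulator controls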;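 note: PAF is a Pseudomonas aeruginosa culture filtrate used as stimulus; plate controls were PAF-stimulated DMSO wells for no effect and unstimulated DMSO wells for full effect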
# TRPM1 prom inh = inhibitors of MITF-dependent TRPM1 promoter reporter, primary screen, cell-based, SK-MEL-5, single point, luciferase; AID 488899, 2010; inhibition, % at 12.5 µM; SK-MEL-5 TRPM1 promoter luciferase, 24 h; hit rate 0.83% among 330,000;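 active = mean inhibition across replicates of 60% or more, whatever share of single replicates reaches that level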
# HIF-2a block = HIF-2a reporter inhibitors, primary screen, luminescence, 786-0 RCC cells | 786-0 RCC cells HIF-2a reporter, luciferase luminescence, overnight | inhibition, % at 18.8 µM | hit rate 0.72% among 360,000 | AID 624352, 2012;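 active = inhibition of the luminescence signal of 40% or more relative to plate controls, in a single-dose primary screen at 18.75 µM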
# Peg3 promoter = Peg3 promoter-driven luciferase inhibitors, primary screen, cell-based, HeLa, luciferase luminescence; HeLa PEG-Prom luciferase reporter, overnight; inhibition, % at 20 µM; hit rate 1.7% among 360,000;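 active = inhibition of at least 50% at 20 µM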
# KKLEB cytotox = cytotoxicity in KKLEB CF airway cells, primary screen, cytotoxicity control for CF NF-kB inhibitor project, cell-based, uHTS, fluorescence assay plates. KKLEB CF airway cells viability, ATPlite luminescence, overnight; hits give low values; cells stimulated with P. aeruginosa culture filtrate. activity change (cytotoxicity), % at 5 µM. hit rate 0.36% among 360,000. AID 602141, 2011;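 active = corrected activity change at or below -50% at 5 µM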
# Mdm2 MdmX conf = retested Mdm2-MdmX interaction blockers, confirmation, cell-based, luminescence, single concentration, set 2; AID 504601, 2011; SaOS-2 split-luciferase Mdm2/MdmX complementation; inhibition, % at 8 µM; hit rate 99% among 740; shares compounds with HIF-2a block;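 active = mean inhibition of the luminescence signal across two replicates at or above 26 percent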
# HIF-2a inh conf = HIF-2a reporter inhibitor retest, confirmation, luminescence, 786-0 RCC cells; shares compounds with HIF-2a block; HIF-2a luciferase reporter luminescence, overnight; inhibition, % at 18.8 µM; hit rate 56% among 1,800;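 active = mean inhibition across four replicates of at least 40 percent at the single tested concentration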
# HIF-1a counter = HIF-1a luciferase reporter signal reduction – MiaPaCa-2 cells, single concentration, counter-screen for HIF-2a inhibitor project, confirmation; shares compounds with HIF-2a block; MiaPaCa-2 HIF-1a luciferase reporter, desferoxamine, overnight; hit rate 72% among 1,800; inhibition, % at 18.8 µM;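 active = mean inhibition of the reporter signal across four replicates at the single tested dose of 50% or more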
# The depositor's hits bear a star; . = no result shown. The list is not random: actives were taken first. Their share in the collection is about 4.3%.
SMILES,CHOP inhibitor,CF NFkB block,TRPM1 prom inh,HIF-2a block,Peg3 promoter,KKLEB cytotox,HIF-2a inh conf,HIF-1a counter,others
Cc1cc([N+](=O)[O-])c2ccccc2[n+]1[O-],104*,-8,78*,48*,108*,-12,.,.,Mdm2 MdmX conf=103*
CC1(C)C(C(=O)NN2C(=O)c3ccccc3C2=O)C1(C)C,-25,0,-1,5,15,5,.,.,
COc1cc([N+](=O)[O-])c2ncccc2c1[N+](=O)[O-],.,28,.,43*,48,-2,1,78*,
CC1(O)CCC2C3CCC4=CC(=O)CCC4(C)C34OC4CC21C (stereo unspecified),.,8,0,0,12,-5,.,.,
C[C@]12CC[C@@H](O)C[C@@H]1CC[C@@H]1[C@@H]2CC[C@]2(C)C(=O)[C@H](O)C[C@@H]12,.,5,.,1,-2,7,.,.,
CC12Nc3ccccc3C(=O)N1Cc1cnnn1-c1ccccc12 (stereo unspecified),.,.,.,-4,.,.,.,.,
c1ccc(-c2ccc(CN3Cc4ccccc4-n4nncc4C3)cc2)cc1,.,-46,.,-10,10,10,.,.,
C[C@H]1[C@@H](OS(=O)(=O)O)C[C@@H]2C[C@H]([C@@H](O)c3cc(=O)[nH]c(=O)[nH]3)NC3=NC[C@H]1N32,.,76*,74*,54*,97*,-10,23,105*,
COc1ccc(C(CNC(=O)Cc2ccc(Cl)c(Cl)c2)N2CCCCC2)cc1 (stereo unspecified),.,-5,-16,19,6,-6,.,.,
C(#CCN1CCOCC1)COCc1ccccc1,32,18,-4,-30,-20,-4,.,.,
CCCC[C@@H](C)C[C@@H](C)C(=O)N(C)[C@@H](CC(C)C)C(=O)N[C@H](C(=O)N(C)[C@H](C(=O)N1C[C@@H](O)C[C@H]1C(=O)N1C(=O)C=C[C@@H]1C)C(C)C)C(C)OC(C)=O (stereo partly specified),.,84*,100*,53*,92*,-88*,.,.,Mdm2 MdmX conf=100*
O=C(c1ccccc1)C(CN1CCCC1)c1ccccc1 (stereo unspecified),24,68*,.,89*,105*,-50,31,79*,
C=C1C(=O)OC2C1CCC(C)C1(O)C=CC(=O)C21C (stereo unspecified),.,50,75*,47*,106*,-14,13,99*,
CCCSP1(=S)NCCCO1 (stereo unspecified),20,12,13,10,13,-2,.,.,
CC[C@H](C)[C@@H]1NC(=O)CNC(=O)c2csc(n2)[C@H](C(C)(C)O)OC(=O)C(C)(C)[C@H](CCCC(C)(Cl)Cl)OC(=O)c2csc1n2,.,83*,.,42*,65*,-91*,44*,88*,
C=CCN(CC=C)C(=O)CCN1CC1C (stereo unspecified),.,24,10,7,-5,4,.,.,
CC(=O)O[C@H]1C[C@@H]2OC3C=C(C)CCC3(C)[C@@]1(C)[C@@]21CO1 (stereo partly specified),.,90*,66*,48*,96*,-19,64*,102*,
c1csc(CN2CCNCC2)c1,-33,-10,5,9,6,16,.,.,
C[n+]1c2ccccc2nc2ccc(NCCO)cc21,.,-39,4,-15,-30,11,.,.,
CC1CCC(C(C)C)C(OC(=O)Cn2c(COc3ccccc3)[n+](C)c3ccccc32)C1 (stereo unspecified),92*,74*,97*,-10,95*,-72*,.,.,Mdm2 MdmX conf=102*
CCCCn1c(O)c(C(C)=Nc2cccc(C(=O)O)c2)c(=O)[nH]c1=O,0,0,9,-19,-8,2,.,.,
CC(C)(C)C(=O)O[C@H]1CC[C@@]2(C)C(=CC(=O)C3C2CC[C@]2(C)C(=O)[C@@H](F)CC32)C1 (stereo partly specified),.,12,4,13,-1,3,.,.,
Cc1cccc(OP(=O)(NCc2ccccc2)Oc2cccc(C)c2)c1,65,6,-11,68*,34,-10,0,80*,
O=C(COc1ccc(Br)cc1)N1CCN(C2CCCC2)CC1,-26,8,1,-8,6,-16,.,.,
COc1cc(N2CCOCC2)ccc1/C=C1\C(=O)NC(=O)N(Cc2ccc3c(c2)OCO3)C1=O,-23,-2,-4,20,-3,-2,.,.,
SMILES,CHOP inhibitor,CF NFkB block,TRPM1 prom inh,HIF-2a block,Peg3 promoter,KKLEB cytotox,HIF-2a inh conf,HIF-1a counter,others
CC[C@]12C=CCN3CCC4(c5cc(Br)c(OC)cc5N(C)C4[C@@](O)(C(=O)OC)[C@@H]1OC(C)=O)C32 (stereo partly specified),5,16,6,40*,12,-18,-4,15,
S=P(NC1CCCCC1)(N1CC1)N1CC1,15,-13,19,9,6,1,.,.,
COc1cc(/C=C/[N+](=O)[O-])ccc1OC(=O)c1cccnc1,.,34,32,42*,88*,1,54*,45,
CN(C)C(=O)O/N=C(\N)COc1ccc(C(C)(C)C)cc1,28,5,-10,60*,107*,-6,-76,-45,Mdm2 MdmX conf=103*
CC(N)C(=O)NC1C2C(=C(O)CC(O)C2O)C(=O)OC1(C)C(Cl)Cl (stereo unspecified),.,87*,66*,45*,96*,-31,57*,104*,
O=S1(=O)NCC2(CC2)CN1Cc1ccccc1,.,.,.,0,.,.,.,.,
CC1CCOC(=O)C=CC=CC(=O)OC2CC3OC4C5OC5(C)C(O)CC4(COC(=O)C1O)C2(C)C31CO1 (stereo unspecified),.,90*,80*,67*,99*,-9,56*,103*,

# Compound activity deposited in PubChem by several laboratories.
